Data taken from the supplement of paper PMC10849652.
The full data set covers some 7,900 targets. This sample favours those with a hit. About 0.6% of all pairs of compound and target were hits.

Experiments:
Experiment in all cases: log2 fold change, soluble protein after heating vs DMSO (PISA); higher = thermal stabilisation; K562 cells, 10 uM, 30 min; active = over 0.2 and 3.5 SD of the protein, either way, in both replicates (recomputed)
[1] = compound: CN1CCN(CCOc2cc(OC3CCOCC3)c3c(Nc4c(Cl)ccc5c4OCO5)ncnc3c2)CC1 [saracatinib]
Procedure, shortened: (§1)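 Soluble protein was defined as the supernatant after 21,000xg for 90 min. It came from K562 cells at 2×10^6 cells/mL given 10 μM compound for 30 min, heated in aliquots for 3 min across 48°C-58°C, pooled, and extracted in PBS with 0.5% NP-40 at 4°C, and was quantified by TMTpro 16plex LC-MS/MS with equalised channel sums. Thermal stability against control samples, from duplicates, is reported as log2 fold change.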

[2] = compound: CN1CCN(c2nc(C3=C(c4c[nH]c5ccccc45)C(=O)NC3=O)c3ccccc3n2)CC1 [sotrastaurin]
Procedure, shortened: as §1

[3] = compound: CN1CC[C@H](c2c(O)cc(O)c3c(=O)cc(-c4ccccc4Cl)oc23)[C@H](O)C1 [alvocidib]
Procedure, shortened: as §1

[4] = compound: CN1CCc2c(c3ccccc3n2Cc2ccc(C(=O)NO)cc2)C1 [Tubastatin A]
Procedure, shortened: as §1

[5] = compound: CNC(=O)C1=CC=CC=C1NC2=NC(=NC=C2Cl)NC3=C(C=C(C=C3)N4CCOCC4)OC
Procedure, shortened: as §1

[6] = compound: CNC(=O)c1ccc(Nc2ncc(C(F)(F)F)c(NCc3nccnc3N(C)S(C)(=O)=O)n2)cc1 [defactinib]
Procedure, shortened: as §1

[7] = compound: CNCc1ccc(-c2[nH]c3cc(F)cc4c3c2CCNC4=O)cc1 [rucaparib]
Procedure, shortened: as §1

[8] = compound: CNc1nc(-c2ccc3c(N)n[nH]c3c2)cc(N2C[C@@H](C(=O)NC3CCCCC3)CC[C@H]2C)n1
Procedure, shortened: as §1

[9] = compound: COC(=O)N[C@@H](C)CNc1nccc(-c2cn(C(C)C)nc2-c2cc(Cl)cc(NS(C)(=O)=O)c2F)n1 [encorafenib]
Procedure, shortened: as §1

[10] = compound: COC(=O)[C@H](CCSC)NC(=O)C1=C(C=C(C=C1)NC[C@H](CS)N)C2=CC=CC=C2
Procedure, shortened: as §1

Measured: log2 fold change

FBXO42 (UniProt Q6P3S6)
inactive: [1] -0.032 | [2] 0.051 | [3] -0.107 | [4] 0 | [5] -0.067 | [6] -0.165 | [7] -0.073 | [8] 0.139 | [9] 0.03 | [10] 0.012

GLCCI1 (UniProt Q86VQ1)
UniProt Q86VQ1, sequence (Q86VQ1 whole entry, looked up): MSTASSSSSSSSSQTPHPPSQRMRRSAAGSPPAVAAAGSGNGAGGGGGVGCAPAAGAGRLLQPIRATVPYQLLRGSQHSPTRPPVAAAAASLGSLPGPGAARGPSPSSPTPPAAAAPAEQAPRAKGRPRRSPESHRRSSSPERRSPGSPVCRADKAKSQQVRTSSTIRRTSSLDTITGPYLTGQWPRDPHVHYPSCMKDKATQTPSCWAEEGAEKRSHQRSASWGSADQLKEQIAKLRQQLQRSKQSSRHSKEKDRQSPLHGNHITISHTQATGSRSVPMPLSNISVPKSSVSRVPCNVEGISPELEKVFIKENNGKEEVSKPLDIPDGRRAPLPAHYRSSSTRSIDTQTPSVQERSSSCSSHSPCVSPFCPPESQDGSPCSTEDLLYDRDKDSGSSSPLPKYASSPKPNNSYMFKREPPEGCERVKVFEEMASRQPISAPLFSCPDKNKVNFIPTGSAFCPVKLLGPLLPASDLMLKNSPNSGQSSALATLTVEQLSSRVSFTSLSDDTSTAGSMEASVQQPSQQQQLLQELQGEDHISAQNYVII
inactive: [1] -0.017 | [2] -0.016 | [3] 0.002 | [4] 0.082 | [5] -0.057 | [6] -0.072 | [7] 0.087 | [8] -0.063 | [9] 0.026 | [10] -0.051

HMGB3 (UniProt O15347)
inactive: [1] 0.05 | [2] 0.031 | [3] -0.022 | [4] 0 | [5] -0.076 | [6] 0.089 | [7] 0.008 | [8] -0.073 | [9] -0.063 | [10] 0.021

GPX4 (UniProt P36969)
UniProt P36969, sequence (P36969 whole entry, looked up): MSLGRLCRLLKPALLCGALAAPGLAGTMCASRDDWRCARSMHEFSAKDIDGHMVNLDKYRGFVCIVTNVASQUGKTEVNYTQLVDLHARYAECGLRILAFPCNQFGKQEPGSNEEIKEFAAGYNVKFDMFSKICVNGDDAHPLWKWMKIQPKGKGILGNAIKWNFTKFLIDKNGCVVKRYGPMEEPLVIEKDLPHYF
inactive: [1] 0.043 | [2] 0.004 | [3] -0.035 | [5] -0.02 | [6] -0.009 | [7] 0.002 | [8] -0.037 | [9] -0.009 | [10] -0.013
active: [4] -0.371

FBXO7 (UniProt Q9Y3I1)
inactive: [1] -0.003 | [2] 0.052 | [3] -0.069 | [4] 0.019 | [5] 0.012 | [6] -0.025 | [7] 0.068 | [8] 0.028 | [9] -0.009 | [10] -0.029

GLA (UniProt P06280)
UniProt P06280, sequence (P06280 whole entry, looked up): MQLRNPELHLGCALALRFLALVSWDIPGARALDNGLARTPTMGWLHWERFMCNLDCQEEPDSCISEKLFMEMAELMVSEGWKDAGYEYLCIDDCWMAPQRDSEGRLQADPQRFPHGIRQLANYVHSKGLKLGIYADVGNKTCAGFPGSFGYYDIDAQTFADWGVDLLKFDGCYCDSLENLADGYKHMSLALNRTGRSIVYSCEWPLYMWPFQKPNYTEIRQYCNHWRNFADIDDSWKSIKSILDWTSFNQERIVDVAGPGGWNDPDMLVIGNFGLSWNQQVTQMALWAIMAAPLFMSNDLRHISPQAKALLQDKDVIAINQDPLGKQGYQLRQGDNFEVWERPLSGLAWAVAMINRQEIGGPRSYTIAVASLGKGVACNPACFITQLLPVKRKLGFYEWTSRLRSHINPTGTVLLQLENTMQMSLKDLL
inactive: [1] 0.056 | [2] -0.027 | [3] -0.008 | [4] -0.027 | [5] -0.02 | [6] 0.008 | [7] 0.04 | [8] -0.043 | [9] -0.022 | [10] 0.059

GALNT1 (UniProt Q10472)
inactive: [1] -0.026 | [2] 0.03 | [3] -0.005 | [4] 0.064 | [5] 0.039 | [6] -0.046 | [7] 0.008 | [8] -0.047 | [9] -0.037 | [10] -0.005

HEATR5B (UniProt Q9P2D3)
inactive: [1] 0.043 | [2] 0.008 | [3] -0.023 | [4] 0.016 | [5] 0.022 | [6] -0.099 | [7] 0.028 | [8] 0.015 | [9] 0.041 | [10] -0.006

HNRNPC isoform 2 (UniProt P07910)
UniProt P07910, sequence (P07910 whole entry, looked up): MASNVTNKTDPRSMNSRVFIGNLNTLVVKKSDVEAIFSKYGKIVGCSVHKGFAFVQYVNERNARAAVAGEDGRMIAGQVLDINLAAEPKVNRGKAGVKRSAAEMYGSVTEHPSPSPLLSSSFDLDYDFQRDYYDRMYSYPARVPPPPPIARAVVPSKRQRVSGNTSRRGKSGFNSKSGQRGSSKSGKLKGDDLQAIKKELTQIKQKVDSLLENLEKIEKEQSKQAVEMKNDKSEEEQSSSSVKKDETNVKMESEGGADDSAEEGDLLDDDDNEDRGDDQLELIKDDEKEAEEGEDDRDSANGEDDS
inactive: [1] -0.067 | [2] -0.035 | [3] 0.04 | [4] 0.219 | [5] 0.033 | [6] 0.054 | [7] 0.392 | [8] 0.115 | [9] 0.148 | [10] 0.071

GAGE12F (UniProt P0CL80)
inactive: [1] 0.007 | [2] 0.053 | [3] 0.052 | [4] 0.009 | [5] -0.081 | [6] 0.095 | [7] 0.033 | [8] -0.051 | [9] -0.031 | [10] -0.02

H2AZ1 (UniProt P0C0S5)
inactive: [1] -0.082 | [2] 0.067 | [3] 0.093 | [4] -0.017 | [5] -0.102 | [6] 0.259 | [7] 0.396 | [8] -0.014 | [9] 0.107 | [10] 0.105

HNRNPH2 (UniProt P55795)
inactive: [1] -0.065 | [2] -0.081 | [3] -0.106 | [4] 0.101 | [5] -0.079 | [6] -0.173 | [7] 0.002 | [8] -0.001 | [9] 0.02 | [10] -0.068

GLYR1 (UniProt Q49A26)
inactive: [1] 0.007 | [2] 0.028 | [3] 0.14 | [4] -0.077 | [5] 0.021 | [6] -0.029 | [7] 0.211 | [8] 0.04 | [9] -0.044 | [10] -0.033

GALNT11 (UniProt Q8NCW6)
inactive: [1] -0.025 | [2] -0.024 | [3] 0 | [4] 0.028 | [5] 0.033 | [6] -0.187 | [7] -0.047 | [8] 0.01 | [9] -0.064 | [10] -0.055

HNRNPF (UniProt P52597)
inactive: [1] -0.042 | [2] -0.121 | [3] -0.088 | [4] 0.086 | [5] 0.004 | [6] -0.253 | [7] 0.098 | [8] 0.004 | [9] 0.119 | [10] -0.06

FBL (UniProt P22087)
inactive: [1] 0.11 | [2] -0.016 | [3] 0.262 | [4] -0.022 | [5] -0.012 | [6] 0.375 | [7] 0.511 | [8] 0.002 | [9] 0.096 | [10] 0.023

HEXA (UniProt P06865)
inactive: [1] 0.031 | [2] 0.098 | [3] 0.005 | [4] -0.145 | [5] -0.012 | [6] -0.008 | [7] -0.07 | [8] -0.018 | [9] 0.003 | [10] 0.016

HNRNPUL2 (UniProt Q1KMD3)
inactive: [1] -0.023 | [2] 0.039 | [3] 0.166 | [4] 0.065 | [5] -0.06 | [7] 0.125 | [8] -0.017 | [9] 0.007 | [10] 0.006
active: [6] 0.259

HEXB (UniProt P07686)
inactive: [1] 0 | [2] 0.029 | [3] -0.004 | [4] -0.101 | [5] 0.017 | [6] -0.002 | [7] -0.078 | [8] -0.033 | [9] 0.01 | [10] -0.001

HDDC2 (UniProt Q7Z4H3)
UniProt Q7Z4H3, sequence (Q7Z4H3 whole entry, looked up): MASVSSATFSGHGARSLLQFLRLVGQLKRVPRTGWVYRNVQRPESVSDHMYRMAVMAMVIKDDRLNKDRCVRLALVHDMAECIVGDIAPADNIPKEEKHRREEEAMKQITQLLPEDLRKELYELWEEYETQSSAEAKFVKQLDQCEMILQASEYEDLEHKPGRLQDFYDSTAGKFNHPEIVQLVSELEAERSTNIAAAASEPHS
inactive: [1] 0.045 | [2] 0.042 | [3] -0.049 | [4] 0.015 | [5] 0.007 | [6] -0.014 | [7] -0.014 | [8] 0.063 | [9] 0.014 | [10] -0.013

GABPA (UniProt Q06546)
inactive: [1] -0.065 | [2] -0.086 | [3] -0.134 | [4] 0.087 | [5] -0.063 | [6] -0.064 | [7] -0.015 | [8] 0.018 | [9] 0.019 | [10] 0.011

GOLPH3 (UniProt Q9H4A6)
inactive: [1] -0.016 | [2] -0.046 | [3] -0.081 | [4] 0.028 | [5] 0.022 | [6] -0.064 | [7] -0.064 | [8] 0.013 | [9] 0.047 | [10] -0.044

GEMIN5 (UniProt Q8TEQ6)
inactive: [1] -0.014 | [2] -0.035 | [3] -0.192 | [4] -0.053 | [5] -0.02 | [7] 0.026 | [8] 0.025 | [9] 0.061 | [10] -0.019
active: [6] -0.216

FNTA (UniProt P49354)
active: [10] 0.561
inactive: [1] 0.084 | [2] 0.141 | [3] -0.006 | [4] -0.068 | [5] -0.028 | [6] 0.019 | [7] -0.243 | [8] -0.016 | [9] -0.239

FAM91A1 (UniProt Q658Y4)
inactive: [1] 0.055 | [2] -0.049 | [3] -0.037 | [4] 0.005 | [5] 0.059 | [6] 0 | [7] -0.015 | [8] 0.002 | [9] 0.05 | [10] -0.025

GBA2 (UniProt Q9HCG7)
inactive: [1] -0.046 | [2] -0.026 | [3] -0.063 | [4] -0.03 | [5] -0.012 | [6] -0.07 | [7] -0.266 | [8] 0.11 | [9] 0.084 | [10] 0.071

GTPBP6 (UniProt O43824)
inactive: [1] 0.049 | [2] -0.011 | [3] 0.015 | [4] -0.03 | [5] -0.149 | [6] -0.013 | [7] 0.053 | [8] 0.007 | [9] -0.086 | [10] 0.057

IDH3A (UniProt P50213)
UniProt P50213, sequence (P50213 whole entry, looked up): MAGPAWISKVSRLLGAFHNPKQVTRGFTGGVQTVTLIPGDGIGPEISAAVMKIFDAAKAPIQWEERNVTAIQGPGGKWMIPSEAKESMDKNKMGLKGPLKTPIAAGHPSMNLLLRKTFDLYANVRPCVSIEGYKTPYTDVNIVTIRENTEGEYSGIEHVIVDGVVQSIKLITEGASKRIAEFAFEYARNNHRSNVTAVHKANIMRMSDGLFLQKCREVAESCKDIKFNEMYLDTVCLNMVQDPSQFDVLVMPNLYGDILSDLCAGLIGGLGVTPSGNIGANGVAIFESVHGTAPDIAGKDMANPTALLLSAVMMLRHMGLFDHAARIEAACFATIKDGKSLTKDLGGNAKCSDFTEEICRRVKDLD
inactive: [1] -0.004 | [2] 0.008 | [3] -0.056 | [4] -0.058 | [5] -0.026 | [6] -0.023 | [7] -0.031 | [8] -0.026 | [9] -0.01 | [10] 0.002

GDE1 (UniProt Q9NZC3)
UniProt Q9NZC3, sequence (Q9NZC3 whole entry, looked up): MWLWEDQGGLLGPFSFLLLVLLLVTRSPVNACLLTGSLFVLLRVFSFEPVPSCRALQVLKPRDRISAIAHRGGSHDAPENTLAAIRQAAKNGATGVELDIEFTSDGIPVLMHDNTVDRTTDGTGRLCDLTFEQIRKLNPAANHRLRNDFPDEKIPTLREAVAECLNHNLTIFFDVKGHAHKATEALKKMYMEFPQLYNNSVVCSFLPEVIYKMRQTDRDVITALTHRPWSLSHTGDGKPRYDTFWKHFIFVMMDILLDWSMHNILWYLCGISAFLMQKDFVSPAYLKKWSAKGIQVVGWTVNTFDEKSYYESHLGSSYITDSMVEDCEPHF
active: [4] -0.316
inactive: [1] 0.029 | [2] 0.051 | [3] -0.059 | [5] -0.003 | [6] -0.017 | [7] 0.009 | [8] 0.01 | [9] -0.017 | [10] 0.024

FASTKD1 (UniProt Q53R41)
inactive: [1] -0.118 | [2] -0.046 | [3] -0.12 | [4] 0.037 | [5] 0.037 | [6] -0.22 | [7] -0.093 | [8] 0.112 | [9] 0.026 | [10] -0.02

HMGN2 (UniProt P05204)
inactive: [1] -0.138 | [2] 0.156 | [3] 0.069 | [4] -0.05 | [5] 0.026 | [6] 0.046 | [7] 0.13 | [8] 0.075 | [9] -0.091 | [10] 0.013

FLNA (UniProt P21333)
UniProt P21333, sequence (P21333 whole entry, looked up): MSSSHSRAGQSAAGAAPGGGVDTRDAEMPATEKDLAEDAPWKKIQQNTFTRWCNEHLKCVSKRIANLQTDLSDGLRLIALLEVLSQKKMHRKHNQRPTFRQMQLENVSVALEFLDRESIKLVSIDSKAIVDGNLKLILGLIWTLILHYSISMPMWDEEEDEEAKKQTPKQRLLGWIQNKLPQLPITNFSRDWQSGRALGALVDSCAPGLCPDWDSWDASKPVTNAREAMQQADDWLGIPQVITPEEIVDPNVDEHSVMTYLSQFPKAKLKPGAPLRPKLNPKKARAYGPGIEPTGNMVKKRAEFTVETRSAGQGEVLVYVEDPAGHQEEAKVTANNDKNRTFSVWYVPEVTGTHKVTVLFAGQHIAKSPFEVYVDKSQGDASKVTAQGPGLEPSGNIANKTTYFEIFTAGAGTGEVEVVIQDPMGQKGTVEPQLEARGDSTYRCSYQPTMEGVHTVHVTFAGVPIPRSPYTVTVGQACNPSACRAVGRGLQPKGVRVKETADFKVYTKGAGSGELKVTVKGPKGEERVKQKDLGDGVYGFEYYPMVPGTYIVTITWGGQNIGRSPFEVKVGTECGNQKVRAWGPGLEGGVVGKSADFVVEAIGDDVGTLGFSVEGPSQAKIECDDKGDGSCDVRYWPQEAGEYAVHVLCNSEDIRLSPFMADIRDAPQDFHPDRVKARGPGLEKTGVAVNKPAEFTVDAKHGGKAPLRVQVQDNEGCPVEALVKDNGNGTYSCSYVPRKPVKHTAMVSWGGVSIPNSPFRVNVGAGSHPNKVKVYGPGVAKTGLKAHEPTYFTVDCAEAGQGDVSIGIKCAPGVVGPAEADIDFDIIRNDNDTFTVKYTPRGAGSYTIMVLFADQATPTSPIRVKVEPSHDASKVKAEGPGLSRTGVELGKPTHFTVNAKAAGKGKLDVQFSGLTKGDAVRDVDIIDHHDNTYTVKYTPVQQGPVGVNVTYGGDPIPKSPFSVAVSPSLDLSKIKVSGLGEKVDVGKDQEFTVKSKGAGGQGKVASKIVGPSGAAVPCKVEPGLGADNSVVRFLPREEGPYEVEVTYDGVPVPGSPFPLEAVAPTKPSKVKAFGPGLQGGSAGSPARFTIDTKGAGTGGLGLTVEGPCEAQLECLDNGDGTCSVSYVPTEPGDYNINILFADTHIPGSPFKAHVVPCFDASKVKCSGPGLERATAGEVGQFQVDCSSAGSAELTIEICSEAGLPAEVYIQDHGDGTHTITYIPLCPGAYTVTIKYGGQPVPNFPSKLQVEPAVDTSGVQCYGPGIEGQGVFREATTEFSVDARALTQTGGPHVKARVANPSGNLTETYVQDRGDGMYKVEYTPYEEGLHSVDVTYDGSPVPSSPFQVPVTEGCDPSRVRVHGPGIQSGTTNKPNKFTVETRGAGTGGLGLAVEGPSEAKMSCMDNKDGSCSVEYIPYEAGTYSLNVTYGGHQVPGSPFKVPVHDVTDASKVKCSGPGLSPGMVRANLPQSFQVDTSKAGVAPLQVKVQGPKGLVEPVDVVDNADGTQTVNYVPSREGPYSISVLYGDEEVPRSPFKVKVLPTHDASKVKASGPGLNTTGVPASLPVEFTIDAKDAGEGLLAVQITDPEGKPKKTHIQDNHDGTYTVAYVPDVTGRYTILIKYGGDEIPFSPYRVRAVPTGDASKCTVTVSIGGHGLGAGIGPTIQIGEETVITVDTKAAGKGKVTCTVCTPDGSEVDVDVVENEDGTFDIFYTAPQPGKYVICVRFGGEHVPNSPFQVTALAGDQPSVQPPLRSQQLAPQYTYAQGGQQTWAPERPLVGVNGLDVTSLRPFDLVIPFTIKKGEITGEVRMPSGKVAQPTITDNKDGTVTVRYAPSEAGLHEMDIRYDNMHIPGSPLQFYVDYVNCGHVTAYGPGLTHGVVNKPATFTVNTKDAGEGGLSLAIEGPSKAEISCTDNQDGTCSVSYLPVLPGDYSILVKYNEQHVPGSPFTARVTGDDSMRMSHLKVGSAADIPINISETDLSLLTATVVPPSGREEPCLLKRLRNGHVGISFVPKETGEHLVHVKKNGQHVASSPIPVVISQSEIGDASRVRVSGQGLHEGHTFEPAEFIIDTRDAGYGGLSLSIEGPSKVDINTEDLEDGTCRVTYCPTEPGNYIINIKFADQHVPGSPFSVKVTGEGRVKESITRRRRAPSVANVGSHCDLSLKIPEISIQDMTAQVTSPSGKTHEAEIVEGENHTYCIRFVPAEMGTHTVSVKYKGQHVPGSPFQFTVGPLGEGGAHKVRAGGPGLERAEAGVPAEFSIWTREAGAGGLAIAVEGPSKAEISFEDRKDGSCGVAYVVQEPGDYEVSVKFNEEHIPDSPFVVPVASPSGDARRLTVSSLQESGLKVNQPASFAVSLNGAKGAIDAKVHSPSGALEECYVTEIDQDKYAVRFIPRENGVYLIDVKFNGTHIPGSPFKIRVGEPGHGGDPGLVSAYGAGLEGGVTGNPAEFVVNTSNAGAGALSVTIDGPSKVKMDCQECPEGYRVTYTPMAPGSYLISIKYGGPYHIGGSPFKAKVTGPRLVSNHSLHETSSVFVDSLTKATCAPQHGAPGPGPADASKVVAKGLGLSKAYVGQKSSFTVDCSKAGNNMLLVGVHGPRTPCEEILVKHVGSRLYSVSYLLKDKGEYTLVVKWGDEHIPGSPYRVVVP
inactive: [1] -0.076 | [2] -0.161 | [3] -0.017 | [4] 0.052 | [5] 0.106 | [6] -0.042 | [7] 0.1 | [8] 0.017 | [9] 0.089 | [10] -0.053

FNTB (UniProt P49356)
inactive: [1] 0.046 | [2] 0.346 | [3] -0.113 | [4] 0.017 | [5] -0.036 | [6] 0.095 | [7] 0.02 | [8] -0.007 | [9] -0.016
active: [10] 0.974
